# Bioassay records deposited in PubChem by several laboratories.
# An excerpt weighted towards active compounds, which were near 2.4% of everything screened.
# Mcl1-Noxa inh – disrupts binding of human Mcl-1 to Noxa peptide. 220,000 tested, 1.5% active. TR-FRET Mcl-1/Noxa peptide binding, 2 h. Q07820. inhibition, % at 21.7 µM;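 active = compounds that cut the protein-peptide binding signal by more than 50% relative to plate controls in a single-dose test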;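 note: His-tagged Mcl-1 with rhodamine Noxa BH3 peptide and terbium anti-His antibody; 0% = Mcl-1 plus Noxa peptide wells and 100% = peptide-only wells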
# Target sequence (Q07820 whole entry, looked up): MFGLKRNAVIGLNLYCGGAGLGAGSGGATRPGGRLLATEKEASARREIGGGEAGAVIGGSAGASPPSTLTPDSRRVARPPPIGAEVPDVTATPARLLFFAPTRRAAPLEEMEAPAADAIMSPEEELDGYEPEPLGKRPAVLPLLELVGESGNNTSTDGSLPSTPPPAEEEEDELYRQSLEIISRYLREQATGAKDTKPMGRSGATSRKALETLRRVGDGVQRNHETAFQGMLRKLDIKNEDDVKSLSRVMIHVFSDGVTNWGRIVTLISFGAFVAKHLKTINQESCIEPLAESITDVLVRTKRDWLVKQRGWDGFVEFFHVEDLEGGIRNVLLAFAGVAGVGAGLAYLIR
# Mcl1 Bid PPI – Mcl-1/Bid interaction inhibition; Q07820; TR-FRET Mcl-1/Bid-Dy647 peptide binding, 1536-well; inhibition, % at 21.7 µM; 220,000 tested, 0.97% active; AID 1021;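 active = compounds that cut the binding signal by more than half at the single screening dose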;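 note: His-tagged Mcl-1 with europium anti-His antibody binding Bid BH3 peptide; 0% = Mcl-1 plus peptide wells and 100% = peptide-only wells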
# L929 necroptosis – blocks zVAD induced death of L929 cells; L929 zVAD necroptosis rescue, ATP luminescence, 24 h; with zVAD 60 µM; viability rescue, % at 10 µM; AID 1377; 220,000 tested, 0.38% active;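 active = activation, scaled between plate controls, above about 75%, limit read from the data; inactive = activation under that limit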;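 note: 0% = zVAD with DMSO and 100% = DMSO alone without zVAD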
# MCL1 BIM primary – inhibitors of human MCL1 binding to BIM-BH3 peptide | AID 2057 | Q07820 | inhibition, % at 10.9 µM | 320,000 tested, 0.68% active | GST-MCL1 / FITC-Bim-BH3 fluorescence polarization;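 active = inhibition above the mean inhibition of all tested compounds plus 3 SD, set per campaign, cut at about 40% in these data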;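 note: 0% = DMSO wells and 100% = unlabeled Bim-BH3 peptide control; higher means more loss of mP so more displacement of Bim peptide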
# Bim-Mcl-1 – disrupts Bim peptide binding to human Mcl-1 | 190,000 tested, 0.1% active | inhibition, % at 10 µM | Q07820 | Bead-based flow cytometry, Bim peptide-Mcl-1 binding; in the data active = inhibition above about 40%;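 note: 0% = no compound tracer wells and 100% = peptide blocker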
# TNF necrop inh – blocks TNF-alpha induced death of Jurkat FADD-/- cells; Jurkat FADD-/- TNF necroptosis rescue, ATP luminescence, 24 h; 0 = TNF only, 100 = no-TNF cells; activation (protection from cell death), % at 10 µM; 220,000 tested, 0.068% active;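 active = activation, meaning protection from cell death, of at least 50% relative to plate controls; inactive = activation below 50%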;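 note: necroptosis triggered by 40 ng/mL TNF-alpha added together with compound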
# An asterisk follows results filed as active; x = not tested or not shown.
SMILES,Mcl1-Noxa inh,Mcl1 Bid PPI,L929 necroptosis,MCL1 BIM primary,Bim-Mcl-1,TNF necrop inh
COc1cccc(-c2cc(=O)c3cc(NC(=O)c4ccc(N(C)C)cc4)ccc3[nH]2)c1,57.5*,16.7,8.4,-4.3,0.0,-18.8
COc1ccc(-c2ccc(-c3nnn(CC(=O)N4CCOCC4)n3)cc2)cc1,8.7,1.5,0.3,3.3,0.0,-3.5
Cc1ccc(-c2ccc(CCC(=O)O)n2NC(=O)c2cccs2)cc1,-6.3,-39.9,0.7,0.5,49.0*,-1.7
Cc1nccn1CC(O)COC1CCCCC1 (stereo not drawn),18.0,62.1*,0.3,-7.8,0.0,-0.8
Cc1ccc2nc(-c3ccc(SCC(=O)O)nc3)[nH]c2c1,31.1,-3.7,1.2,5.5,1.0,0.3
O=C(Nc1ccc(S(=O)(=O)Nc2nccs2)cc1)c1cc(-c2ccccc2Cl)nc2ccccc12,35.6,98.7*,0.0,3.2,-4.0,-4.9
COc1cccc(OCCNC(=O)Nc2cc(F)c(F)cc2Cl)c1,-5.1,-12.8,3.5,4.5,0.0,0.6
Cc1ccc2oc(=O)c3cnn(CC(=O)NC4CCCCC4C)c3c2c1 (stereo not drawn),-5.6,65.2*,-0.3,8.7,0.0,-0.2
CCc1nnc(NC(=O)CSc2ccc(-c3nc4ccc(C)cc4[nH]3)cn2)s1,57.8*,30.5,7.8,-4.9,-3.0,0.1
CN(C)c1ccnc2sc(C(=O)c3ccc(Br)cc3)c(N)c12,7.7,-19.7,6.1,-5.0,-2.0,0.3
Cn1c(/C=C(\C#N)C(N)=S)ccc1-c1ccc(Br)cc1,20.1,17.4,-0.9,x,1.0,-2.3
COC(=O)Nc1ccc(S(=O)(=O)NCc2ccccn2)cc1,82.2*,-4.2,1.1,7.8,4.0,-1.1
CC1(C)Cc2c(sc(NC(=O)c3ccc(S(=O)(=O)N4CCCCCC4)cc3)c2C#N)C(C)(C)N1,x,x,x,-5.7,x,x
O=[N+]([O-])c1ccc2sc(SCc3nc4ccccn4c3Br)nc2c1,55.6*,-17.8,0.3,8.2,-1.0,7.9
CCOC(=O)c1c(C)[nH]c(C(=O)CN(C)CC(=O)Nc2ccccc2C(F)(F)F)c1C,x,x,x,11.1,x,x
C=C(C)CNC(=S)N=Nc1c(O)[nH]c2ccc([N+](=O)[O-])cc12,65.5*,17.4,-1.6,15.3,2.0,-1.1
Cc1cccc(OCCCC(=O)Nc2ccc(N(C)C)cc2)c1,77.1*,-36.2,1.5,20.8,0.0,2.5
Cc1ccc(S(=O)(=O)NNc2ccccc2)cc1,19.3,64.1*,-0.4,14.1,-2.0,-2.9
Cc1cc(C)c(S(=O)(=O)/N=C2\C=CC(=O)C(Cl)=C2)c(C)c1,95.5*,46.7,-0.2,32.1,1.0,-0.9
Cc1ccc(S(=O)(=O)N(C(=O)c2ccncc2)c2ccc(OC(=O)c3ccncc3)c3ccccc23)cc1,59.3*,-38.0,15.5,-2.2,-9.0,-12.5
COc1ccc2nc(Nc3nc(CSc4nc5ccccc5[nH]4)cc(=O)[nH]3)nc(C)c2c1,-112.5,55.8*,67.2,5.1,-4.0,-8.8
CCc1ccccc1N(CC(=O)OC)S(C)(=O)=O,-2.5,-7.1,0.1,5.4,0.0,-1.1
Cc1ccccc1/C=N/Nc1ccnc2cc(Cl)ccc12,98.3*,52.5*,1.0,1.2,4.0,-17.0
Cc1[nH]n(C(N)=S)c(=O)c1C(c1ccccc1)C(C#N)C#N (stereo not drawn),-21.1,-53.1,0.2,12.6,-1.0,-1.8
CCCCn1c(N)c(N(CCOC)C(=O)C2CCN(C(=O)c3ccc(F)cc3)CC2)c(=O)[nH]c1=O,x,x,x,1.6,x,x
O=C(Cn1nnc(-c2ccccc2NC(=O)c2cccs2)n1)Nc1ccccc1,6.0,87.0*,1.7,-6.9,-4.0,-9.9
O=C(Nc1ccc(-c2nc3cc(Cl)ccc3c(=O)o2)cc1)c1ccco1,-20.2,71.5*,1.3,0.1,-5.0,2.8
CCOC(=O)N1CCN(c2c(NCCCN(CC)CC)c(=O)c2=O)CC1,2.9,-26.7,0.7,6.7,-4.0,0.8
N#CCc1ccc(NC(=O)c2cc(S(=O)(=O)N3CCOCC3)ccc2Cl)cc1,x,x,x,-4.8,x,x
N#CC(C#N)=C1C=CC=CN1/C(=C\c1ccccc1Cl)C(=O)c1ccccc1,64.0*,12.6,x,43.5*,25.0,-19.2
